Integrin act MD – qHTS for Activators of Integrin-Mediated Alleviation for Muscular Dystrophy. AID 624291, 2012. hit rate 0.064% among 350,000. Potency, µM (series often up to 38.3 µM), actives largely listed as activators. alpha7betagal myoblasts, beta-gal FDG fluorescence, 48 h; also: nearly all actives have a fitted effect of over 60% in size
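alpha7betagal+/- myoblasts (passage 13, 250/well) treated 48 h at 37C with compounds at 1:260 dilution of DMSO stock. Lysed, then beta-galactosidase activity read as FDG fluorescence (ex 480/em 540) after 30 min, with pre-read for autofluorescence.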
RXFP1 antag – qHTS Assay for Antagonists of the Relaxin Receptor RXFP1 | Relaxin receptor 1 (Homo sapiens), Q9HBX9 | HEK293-RXFP1, relaxin-stimulated cAMP HTRF, 30 min; stronger effect = lower value | activity change, negative = inhibition, % at 57.5 µM | hit rate 0.59% among 350,000;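 active = activity change of -60% or lower, but not beyond a set lower limit; inconclusive = change between -60% and -40%, or beyond the set limit; inactive = change above -40%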
Target sequence (Q9HBX9 whole entry, looked up): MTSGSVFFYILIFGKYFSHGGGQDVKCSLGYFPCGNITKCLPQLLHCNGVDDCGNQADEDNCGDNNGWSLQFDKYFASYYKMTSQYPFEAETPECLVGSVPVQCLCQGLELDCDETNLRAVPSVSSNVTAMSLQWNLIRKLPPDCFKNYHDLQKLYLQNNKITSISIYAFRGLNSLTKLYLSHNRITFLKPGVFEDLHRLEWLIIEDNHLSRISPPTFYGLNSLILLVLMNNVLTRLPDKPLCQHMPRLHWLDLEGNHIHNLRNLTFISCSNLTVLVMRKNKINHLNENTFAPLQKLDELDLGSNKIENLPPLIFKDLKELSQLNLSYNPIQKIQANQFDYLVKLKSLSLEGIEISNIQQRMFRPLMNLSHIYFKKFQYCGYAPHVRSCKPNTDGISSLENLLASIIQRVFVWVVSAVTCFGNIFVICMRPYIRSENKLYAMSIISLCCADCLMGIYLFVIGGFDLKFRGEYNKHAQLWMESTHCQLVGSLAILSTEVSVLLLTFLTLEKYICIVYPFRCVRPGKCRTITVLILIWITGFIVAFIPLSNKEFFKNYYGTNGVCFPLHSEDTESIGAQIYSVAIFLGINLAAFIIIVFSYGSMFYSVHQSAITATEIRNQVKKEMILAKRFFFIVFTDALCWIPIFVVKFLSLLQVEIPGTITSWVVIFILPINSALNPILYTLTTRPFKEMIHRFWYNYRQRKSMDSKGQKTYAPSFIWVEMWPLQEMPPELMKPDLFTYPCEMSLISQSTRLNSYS
RXFP1 agonist – qHTS Assay for Agonists of the Relaxin Receptor RXFP1 | Relaxin receptor 1 (Homo sapiens), Q9HBX9 | HEK293T-RXFP1 cAMP TR-FRET, 30 min; response scale: percent of porcine relaxin response, buffer zero | Potency, µM (top dose mostly 57.5 µM), most hits filed as activators | hit rate 0.3% among 370,000 | AID 2676, 2010; also: nearly all actives have a fitted effect of over 60% in size
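HEK293 cells stably expressing RXFP1, treated 30 min at 37C with compounds plus PDE4 inhibitor Ro 20174; cAMP measured by HTRF TR-FRET. Normalized to buffer and 29 nM porcine relaxin; EC50 by Hill fit.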
gsp antag – qHTS for Antagonists of gsp, the Etiologic Mutation Responsible for Fibrous Dysplasia/McCune-Albright Syndrome: qHTS. gsp-mutant cells, cAMP HTRF, 30 min. Potency, µM (top dose mostly 76.9 µM), actives largely listed as inhibitors. hit rate 0.4% among 340,000. AID 624288, 2012; calls by dose curve; cell line not stated here;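 also: intracellular cAMP measured with PDE inhibitor Ro 20-1724 present during compound exposure; nearly all actives have a fitted effect of over 65% in size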
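G418-selected cells were plated in DMEM/10% FBS for 16-24 h at 37C, then treated with compounds plus the PDE inhibitor […] (300 uM solution added) for 30 min at 37C. Intracellular cAMP was measured by HTRF after 30 min lysis at room temperature.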
ASM inhibitor – Inhibitors of Secretory Acid Sphingomyelinase (S-ASM): qHTS; placental ASM, HMU-PC fluorogenic substrate, 60 min; Potency, µM (doses to about 57.5 µM), actives largely listed as inhibitors; hit rate 0.006% among 340,000
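Fluorogenic HMU-PC substrate (9 uM final) is turned over by placental ASM in 60 min at 37 C after a 10 min compound preincubation. Reaction ended by alkaline stop (pH 10), with fluorescence read at 386/447 nm.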
gsp agonist – qHTS for Agonist of gsp, the Etiologic Mutation Responsible for Fibrous Dysplasia/McCune-Albright Syndrome: qHTS; hit rate 0.13% among 340,000; AID 624287, 2012; gsp mutant cells, cAMP HTRF, 30 min; Potency, µM (titrated, usually from 76.9 µM), actives largely listed as activators; active = well fitted activation curve with a large enough effect; inconclusive = small, poorly fitted or top-dose-only effect, or another doubt; inactive = no such curve, though single readings can be large or run the other way; cell line not stated here;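 also: phosphodiesterase inhibitor Ro 20-1724 added with compounds to block cAMP breakdown; nearly all actives have a fitted effect of over 60% in size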
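Cells stably selected in G418 were plated at 2000/well, grown 16-24 hr, then given compounds in DMSO with the PDE inhibitor […] (300 uM solution added) for 30 min at 37C; cAMP was read by HTRF.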
A number is an active result; [ ] = dose if it differs, or a comment. The list is not random: actives were taken first. Their share in the collection is about 1.1%. Unless noted, calls follow the shape of the dose curve; as a rule, active = well fitted curve in the direction sought with a large enough effect; inconclusive = small, poorly fitted or top-dose-only effect, or another doubt; inactive = no such curve, though single readings can be large; an effect the other way counts as inactive or inconclusive.

What do the screens show for `COCc1c(C(=O)OCc2nc3ccsc3c(=O)[nH]2)oc2ccccc12`?
Integrin act MD: 1.1µM; RXFP1 antag: inactive; RXFP1 agonist: inactive; gsp antag: inactive; ASM inhibitor: inactive; gsp agonist: inconclusive

What do the screens show for `Cc1ccc([N+](=O)[O-])cc1N=Nc1c(C)[nH]n(C(N)=S)c1=O`?
Integrin act MD: inactive; RXFP1 antag: inactive; RXFP1 agonist: inactive; gsp antag: inactive; ASM inhibitor: inactive; gsp agonist: inactive

Results for Cc1ccc(S(=O)(=O)NCC(=O)NCc2cc(=O)n(C)c(=O)n2C)cc1C ?
Integrin act MD: inactive; RXFP1 antag: -100; RXFP1 agonist: inactive; gsp antag: inactive; ASM inhibitor: inactive; gsp agonist: inactive

What do the screens show for `CCOC(=O)c1ccc(-c2ccc3oc(-c4ccsc4)cc(=O)c3c2)cc1F`?
Integrin act MD: inactive; gsp antag: 7.1µM; ASM inhibitor: inactive

Results for O=Cc1ccc(C(=O)OCC(=O)N2CCCC2)cc1 ?
Integrin act MD: 2.5µM; RXFP1 antag: inactive; RXFP1 agonist: inactive; gsp antag: inactive; ASM inhibitor: inactive; gsp agonist: inactive[15.4 µM]

What do the screens show for `CCOCCCNC(=O)c1ccc(-n2c(=S)[nH]c3ccccc3c2=O)cc1`?
Integrin act MD: inactive; RXFP1 antag: -90; RXFP1 agonist: inactive; gsp antag: inactive; ASM inhibitor: inactive; gsp agonist: inactive[15.4 µM]

How did CC(=O)Oc1c(I)cc(I)cc1C(=O)Nc1ccc(Cl)cc1 do in these assays?
Integrin act MD: inactive; RXFP1 antag: -96; RXFP1 agonist: inactive; gsp antag: 35µM; ASM inhibitor: inactive; gsp agonist: inactive[15.4 µM]

How did CCOC(=O)C1(Cc2cccc(Cl)c2)CCCN(C(=O)c2ccnn2C)C1 (centres undefined) do in these assays?
Integrin act MD: inactive; RXFP1 antag: inactive; RXFP1 agonist: inactive; gsp antag: inactive; ASM inhibitor: inactive; gsp agonist: inactive

What do the screens show for `CC1(C)OC(=O)Nc2ccc(Br)cc21`?
RXFP1 antag: inactive

How did COc1cc(C)nc(N(C)S(=O)(=O)c2ccccc2Cl)n1 do in these assays?
Integrin act MD: inactive; RXFP1 antag: inactive; RXFP1 agonist: inactive; gsp antag: 32µM; ASM inhibitor: inactive; gsp agonist: inactive

Results for O=C(COC(=O)/C=C/c1ccc([N+](=O)[O-])cc1)Nc1ccc(F)cc1 ?
Integrin act MD: inactive; RXFP1 antag: inactive; RXFP1 agonist: inactive; gsp antag: inactive; ASM inhibitor: inactive; gsp agonist: inactive

Results for CCOC(=O)C(=CNc1ccc2c(c1)c1ccccc1n2CC)C(=O)OCC ?
Integrin act MD: inactive; RXFP1 antag: inactive; RXFP1 agonist: inactive; gsp antag: 31.6µM; ASM inhibitor: inactive; gsp agonist: inactive

How did Cc1ccc(CNC(=O)CCCc2nnc3n(C)c(=O)c4sccc4n23)cc1 do in these assays?
RXFP1 antag: inactive; RXFP1 agonist: inconclusive

Results for CS(=O)(=O)c1ccc(-c2cn3ccccc3n2)cc1 ?
RXFP1 antag: inactive

Results for COC(=O)C1=C(C)NC(COC(N)=O)=C(C(=O)OC(C)C)C1c1cccc(Cl)c1Cl (centres undefined) ?
RXFP1 antag: inactive

How did c1ccc(CN2CCCC3(CCCN(Cc4nc(CC5CC5)no4)C3)C2)cc1 (centres undefined) do in these assays?
Integrin act MD: 8.9µM; RXFP1 antag: inactive; RXFP1 agonist: inactive; gsp antag: inactive; ASM inhibitor: inactive; gsp agonist: inactive

What do the screens show for `Cc1cccc(N(CC(=O)N2CCCC2)S(C)(=O)=O)c1`?
Integrin act MD: inactive; RXFP1 antag: inactive; RXFP1 agonist: inactive; gsp antag: inactive; ASM inhibitor: inactive; gsp agonist: inactive

How did Cc1ccc(C)c(OCC(O)CN2CCC(Cc3ccccc3)CC2)c1 (centres undefined) do in these assays?
Integrin act MD: inactive; RXFP1 antag: -69.6; RXFP1 agonist: inactive; gsp antag: inactive; ASM inhibitor: inactive; gsp agonist: inactive

How did CCOC(=O)N1CCN(S(=O)(=O)c2ccc(C(=O)Nc3sc4c(c3C(=O)OC)CCN(C)C4)cc2)CC1 do in these assays?
Integrin act MD: inactive; RXFP1 antag: inactive; RXFP1 agonist: inactive; gsp antag: inactive; ASM inhibitor: inactive; gsp agonist: inactive

Results for COc1ccccc1CNC(=O)CCC1N=C2c3ccccc3N=C(SCC(N)=O)N2C1=O (centres undefined) ?
RXFP1 antag: inactive; RXFP1 agonist: inactive

Results for O=C(COc1ccc(Cl)cc1)NCC(c1ccco1)S(=O)(=O)c1ccc(Cl)cc1 (centres undefined) ?
RXFP1 antag: inactive; RXFP1 agonist: inactive

Results for O=C(CC1C(=O)N(c2ccccc2)C(=S)N1c1ccccc1)c1ccc(Br)cc1 (centres undefined) ?
Integrin act MD: inactive; RXFP1 antag: -73; RXFP1 agonist: inactive; gsp antag: inactive; ASM inhibitor: inactive; gsp agonist: inactive[15.4 µM]

How did O=C(COc1ncnc2scc(-c3ccccc3)c12)NCCN1C(=O)CSC1=O do in these assays?
RXFP1 agonist: 11µM

What do the screens show for `C=CCc1c(C)nc(-c2ccccc2)nc1N/N=C/c1ccncc1`?
Integrin act MD: inactive; RXFP1 antag: inactive; RXFP1 agonist: inactive; gsp antag: inactive; ASM inhibitor: inactive; gsp agonist: inactive

What do the screens show for `CN(Cc1ccccc1)S(=O)(=O)c1ccc(NS(C)(=O)=O)cc1`?
Integrin act MD: inactive; RXFP1 antag: inactive; RXFP1 agonist: inactive; gsp antag: inactive; ASM inhibitor: inactive; gsp agonist: inactive

How did CCn1cc(C(=O)Nc2ccc(C(C)C)cc2)c2cc(OC)c(OC)cc2c1=O do in these assays?
RXFP1 agonist: inactive

What do the screens show for `CCC(=O)N1CCc2cc(S(=O)(=O)NC(C(=O)NCCc3cccc(C)c3)C(C)C)ccc21` (centres undefined)?
RXFP1 antag: inactive; RXFP1 agonist: inactive

How did CC(=O)O[C@H](C)OC(=O)[C@@H](C)c1ccc(-c2ccccc2)c(F)c1 do in these assays?
RXFP1 antag: inactive

How did COc1cccc(CNC(=O)COC(=O)/C(C#N)=C/c2ccc(N(C)C)cc2)c1 do in these assays?
Integrin act MD: inactive; RXFP1 antag: inactive; RXFP1 agonist: inconclusive; gsp antag: inactive; ASM inhibitor: inactive; gsp agonist: 25µM

What do the screens show for `COc1ccccc1CC(Cc1nc2ccccc2[nH]1)c1nc2ccccc2[nH]1` (centres undefined)?
Integrin act MD: inactive; RXFP1 antag: -67; RXFP1 agonist: inactive; gsp antag: inactive; ASM inhibitor: inactive; gsp agonist: inconclusive

How did CCc1ccc2[nH]c(=O)c(CN(CCN(CC)CC)C(=S)NCc3ccco3)cc2c1 do in these assays?
Integrin act MD: inactive; RXFP1 antag: inactive; RXFP1 agonist: inactive; gsp antag: inactive; ASM inhibitor: inactive; gsp agonist: inactive

From PubChem
